The record followed here is ChEMBL document CHEMBL3988442, “University of Dundee, Small-Polar-MMV Screening Library” (2021).

Screen size: about 48,000 compounds; about 13,000 (27%) showed an effect of 50% or more. The list shows a part of the results.

The assay relates to Wolbachia pipientis. The assay is described as follows: Anti-Wolbachia Cell-Based Screen. The assay is classed as functional. The arrangement: scale not given: in the data most compounds retested in dose-response had high values. The note with it: 5 µM.
Consider `CCOc1ncccc1C(=O)N1CCCC(n2nc(C)nc2C)C1` (configuration not stated), for which the “Percent Effect” value is given as -3.094%.
With `Cn1ncc2c1C(COCC1CC1)N(C(=O)c1ccncn1)CC2.O=C(O)C(F)(F)F` (configuration not stated) the figure was 6.391%; with `O=S(=O)(c1ccc(F)cc1)N1CCN(CCCn2ccnc2)CC1`, 9.586%; with `CC(C)OCCS(=O)(=O)N1CCN(Cc2cccn2C)CC1`, -8.582%.
Then `CC(C(=O)NCCc1ccc2c(c1)OCCO2)n1cncn1` (configuration not stated), with 104.6%; and `CSc1ncccc1C(=O)N1CCC2(CC1)c1nc[nH]c1CCN2C`, with 9.792%; and `Cn1ccc(C(=O)NC2CCC23CCN(Cc2ccc(F)cc2)CC3)c1.O=C(O)C(F)(F)F` (configuration not stated), with 104.6%.
Take `CN(C)C(C(=O)NCC1(Cn2cccn2)CC1)c1ccc(F)cc1` (configuration not stated): the “Percent Effect” value was -7.743%.
As for `O=C(CSCCN1CCOCC1)N1CCCCCC1`, the “Percent Effect” value is on record as 88.11%.
Then `CC(c1nc(C2CC2)no1)N1CCN(Cc2noc(C3CC3)n2)CC1` (configuration not stated), with 103.7%.
With `Cc1nc(CN2CCCC(NCCc3ccccc3Cl)C2)no1` (configuration not stated) the figure was -3.863%; with `O=C(c1ccc(Cl)s1)N1CCC2(COc3ncccc3S(=O)(=O)N2)C1` (configuration not stated), 106.8%; with `O=C(c1cc(COc2ccc3c(c2)OCO3)[nH]n1)N1CCCCO1`, 18.38%.
For `CN1CCC(C(=O)N2CCCN(c3cccnn3)CC2)C1` (configuration not stated), the “Percent Effect” value is -4.749%.
Turning to `CSCC(C)(O)CNc1ncccc1C(F)(F)F` (configuration not stated), the “Percent Effect” value came out at 8.156%.
In the case of `Cc1cnn(CC2CCCCN2C(=O)CN(C)C2CC2)c1` (configuration not stated), the “Percent Effect” value was 4.023%.
Then `O=C(O)C(F)(F)F.c1cncc(CN2Cc3nccn3CC(Cn3cncn3)C2)c1` (configuration not stated), with 126.5%; and `COCC1N(C(=O)Nc2ccccc2)[C@H]2CC[C@]1(O)CC2` (some centres not stated), with 103.1%; and `Cn1cnnc1C1CCCN(C(=O)c2cc(-c3ccccc3)on2)C1` (configuration not stated), with 103.3%.
Consider `COCc1noc(-c2ccc(N3CCC[C@H]3CO)nc2)n1`, for which the “Percent Effect” value turned out to be 11.1%.
Then `Cc1n[nH]cc1CNc1ccc2c(c1)CN(C(=O)OC(C)(C)C)CC2`, with -19.63%; and `O=S(=O)(NCCN1CCOCC1)c1cncc(Cl)c1`, with -2.689%.
With `CC(C)CN1CCc2[nH]cnc2C12CCN(C(=O)c1ccc[nH]1)CC2` the figure was 3.052%; with `COc1ccc(CC(=O)N(C)C2CCN(C)C2=O)cc1F` (configuration not stated), -7.072%.
As to `Cc1oncc1C(=O)N1CC[C@H]2[C@@H]1CCC(=O)N2CC1CCOCC1`, the “Percent Effect” value came to 95.19%.
On to `CNC(=O)CCc1cc(C2CCCN2C(=O)CO)nc(C)n1` (configuration not stated), for which the “Percent Effect” value was 135.9%.
In the case of `Cc1ccc(C(O)CN2CCN(Cc3nccn3C)CC2)cc1C` (configuration not stated), the “Percent Effect” value was found to be 121.6%.
Then `CC(C)c1nc2n(n1)CC(NCCc1cccs1)CC2` (configuration not stated), with 0.7675%; and `COc1ccccc1OCCCc1cncc(C(N)=O)c1`, with -13.5%.
As for `O=S(=O)(c1ccccc1)N1CCCN(CCCn2ccnc2)CC1`, the “Percent Effect” value was 1.416%.
As to `O=C1CC(c2ccc(C(=O)O)cc2)c2ncn(-c3ccccc3Cl)c2N1` (configuration not stated), the “Percent Effect” value is given as 2.095%.
On to `CC(=O)N1Cc2ccnn2CC(C(=O)NCc2cccnc2)C1.O=C(O)C(F)(F)F` (configuration not stated), for which the “Percent Effect” value worked out at 105.9%.
With `Cc1nc(C(=O)N2CCC(c3nccn3Cc3ccncc3)CC2)cs1` the figure was -0.8492%; with `Cc1nc(CNC(=O)c2oc3ccccc3c2CN(C)C)oc1C`, 12.17%.
Then `O=C(Cn1cccnc1=O)NC(Cc1ccsc1)c1ccccn1` (configuration not stated), with -0.3817%.
With `CCn1cnnc1CNC(=O)N1CCN(c2ccc(OC)cc2)CC1` the figure was 88.94%; with `Cc1nc(C(=O)N2C[C@@H]3CN(S(C)(=O)=O)CCO[C@@H]3C2)cs1`, -14.32%; with `CN(Cc1cc(Br)cn1C)C(=O)c1ccsc1`, -18.58%.
As to `COCc1nc(CNc2cccc(-c3ncon3)c2)cs1`, the “Percent Effect” value was -4.875%.
`Cc1cc(C)n(-c2ccc(N3CCC(O)CC3)nc2)n1`: the “Percent Effect” value is on record as -17.54%.
With `N#Cc1nccnc1NC1CCN(c2ccccc2Br)C1` (configuration not stated) the figure was -11.54%; with `O=S(=O)(CCCN1CCCCC1Cn1cncn1)c1ccccc1` (configuration not stated), 108.5%; with `CN1C[C@@H](C(=O)NC(C)(C)C)[C@@]2(CCc3ccccc3C(=O)N2)C1`, 141.5%.
With `CN1CCN(Cc2cccnc2)C2(CCN(c3ncccn3)C2)C1=O.O=C(O)C(F)(F)F.O=C(O)C(F)(F)F` (configuration not stated) the figure was -6.592%.
With `Cc1cccc(-c2nccnc2C2CCCN(C)C2)c1C` (configuration not stated) the figure was 89.85%; with `COc1ccc(C(=O)N2CCCC(C)C2)cc1F` (configuration not stated), 8.733%; with `Cn1c(CN2CCCCC2)cc(=O)c(O)c1CN1CCCCC1`, 95.65%.
On to `O=C(O)c1cc2c(nc1O)CC(c1cccs1)CC2=O` (configuration not stated), for which the “Percent Effect” value is given as 17.51%.
Then `Cc1cc(NCCO)nc(N2CCN(C)CC2)c1C#N`, with 2.525%.
With `O=C(NC1CCCN(c2ccc(OC(F)F)cc2)C1)c1c[nH]nn1` (configuration not stated) the figure was -1.773%.
With `CC(C)c1cc2c(s1)NC(c1ccccc1)NC2=O` (configuration not stated) the figure was 97.8%; with `Cc1nc(C2(NC(=O)NCc3cc(C#N)ccc3F)CCCC2)no1`, -8.279%.
Take `COc1ccc(NC(=O)c2nc3ccccc3n(C)c2=O)cc1OC`: the “Percent Effect” value was determined as 120.1%.
Then `Cc1ncsc1C(=O)N1CCn2nc(CN3CCSCC3)cc2C1`, with -3.157%.
Then `c1csc(CCNC2CCc3ncnn3C2)c1` (configuration not stated), with -10.08%; and `CC1(C(=O)N2CCOCC2)CN(CC2CCOCC2)CCO1` (configuration not stated), with 129.5%; and `O=C(NCCC(=O)N1CCCc2ccccc21)c1c(F)cccc1F`, with 120%.
Then `CCC(=O)N1CCC(c2nc3ccc(NC(C)C)cn3n2)CC1`, with -7.587%; and `Nc1ncc(C(=O)N2CCC(O)(CO)CC2)c(-c2ccccc2)n1`, with -11.61%; and `COc1cccc(OCc2cc(C(=O)NC[C@@H]3CCCN3)n[nH]2)c1`, with -13.46%.
As to `COc1cccc(COCC(=O)N2CCCC(n3cccn3)C2)c1` (configuration not stated), the “Percent Effect” value was determined as 17.54%.
With `CCOC[C@H]1CC[C@H]2[C@H](CCN2S(=O)(=O)Cc2ccccc2)O1` the figure was -6.562%; with `O=C(O)CCc1cc2n(n1)CCCN(C(=O)c1ccc(Cl)s1)C2`, -14.6%; with `Cc1nc(NC(=O)OC(C)(C)C)sc1C#N`, 16.95%.
Then `CCCN1CCc2nc(SCc3ccc(F)cc3)[nH]c(=O)c2C1`, with 101.4%; and `O=C(CCOc1cccc(F)c1)N1CCCC1Cn1cccn1` (configuration not stated), with 124.8%.
With `FC(F)(F)Cn1nnnc1SCCN1CCCCC1` the figure was -6.458%; with `CCc1nnc2n1CCN(Cc1csc(-c3cnn(C)c3)n1)C2`, -17.9%; with `Cc1ccc(S(=O)(=O)NC[C@H]2OC[C@@H](NCc3ccncc3)[C@@H]2O)cc1`, -4.658%.
As to `CN(C)C(=O)C1CCCN1C(=O)c1ccc(Cn2ccnc2)o1` (configuration not stated), the “Percent Effect” value is recorded as -6.024%.
Then `O=C(c1ccc(Br)o1)N1CCCCC1Cn1cccn1` (configuration not stated), with 0.8504%; and `O=c1ccc(-c2ccccc2F)nn1CCN1CCCS1(=O)=O`, with -2.823%.
Then `c1ccc(-c2nc3c(c(NCc4nnc5n4CCC5)n2)CCNC3)cc1`, with 90.53%.
Turning to `Cc1ccc(-c2ccnc(N3CCC4(CC3)CNC(=O)C4)n2)c(C)n1`, the “Percent Effect” value amounted to -12.24%.
Then `CC(C)CC(NC(=O)c1ccc[nH]1)C(=O)N1CCC(CO)CC1` (configuration not stated), with 4.263%.
For `COc1ccccc1C(NC(=O)C1CCCC1)c1noc(C)n1` (configuration not stated), the “Percent Effect” value stood at -4.234%.
Then `CS(=O)(=O)N1CC[C@@H]2[C@@H](CCC(=O)N2CCC2=CCCCC2)C1`, with -15.08%.
With `CC(C)N1CCC(c2nnc(CN3CCCC3)n2C2CC2)CC1` the figure was -3.352%; with `Cc1nc(C)n(CCCn2ccnc2-c2cc3n(n2)CCCNC3)n1`, 0.4256%; with `O=C(NCc1cnn(-c2ccc(F)cc2F)c1)C1CCCO1` (configuration not stated), 2.744%.
Consider `CCCc1n[nH]c(C2CN(C(=O)c3ccnc(C4CC4)n3)CCO2)n1` (configuration not stated), for which the “Percent Effect” value was 146%.
Then `CC(O)C1CCN(c2cc(Cl)ccc2C#N)CC1` (configuration not stated), with -3.342%; and `O=C(CCC1CCN(C(=O)c2csnn2)CC1)NCc1cccc(Cl)c1`, with -4.206%; and `CCN(CC)C1CCN(C(=O)c2cc(CC(C)C)nn2CC)C1` (configuration not stated), with 33.04%.
With `CCSCCC(=O)Nc1ncn(Cc2cccnc2)n1` the figure was -3.764%.
With `CCCn1nnnc1CSc1nccn1CC` the figure was -2.029%.
Consider `COc1cc(CCC(C)O)c(OC)c2c1OCO2` (configuration not stated), for which the “Percent Effect” value is listed as 17.45%.
With `CCn1c(C2CCN(C(=O)c3ccc4sc(C)nc4c3)CC2)n[nH]c1=O` the figure was -3.012%; with `CC(C)c1n[nH]c(C(=O)NC(C)c2ccncc2)c1Br` (configuration not stated), 112.2%.
With `CC1CCN(CCCNS(=O)(=O)Cc2ccccc2F)CC1` the figure was -5.574%; with `CN1C[C@@H](n2cnc(-c3ccccc3)c2-c2c[nH]cn2)C[C@H]1C(=O)O`, -2.319%; with `CC(C)N1CCC(Cc2cc(-c3cc(F)ccc3C(=O)O)ncn2)C1` (configuration not stated), 139.5%.
Regarding `O=C(CN1CCOC(c2ccc(Cl)s2)C1)NCc1ccco1` (configuration not stated), the “Percent Effect” value is 16.69%.
With `CS(=O)(=O)NC1CCCN(C(=O)NCc2cc[nH]n2)C1` (configuration not stated) the figure was -1.074%; with `Cc1ccc(C(=O)Nc2cc(C(C)C)n[nH]2)cn1`, -1.048%; with `CC(C)=CCN1CCN(Cc2nccn2C)[C@H]2CS(=O)(=O)C[C@H]21`, 99.3%.
With `Cc1cc(N2CCCC(N(C)C)C2)n2nccc2n1` (configuration not stated) the figure was 14.85%.
Then `O=C(NCc1cccc(C(F)(F)F)c1)C(c1cccnc1)N1CCCC1` (configuration not stated), with -10.57%; and `O=C(N1CCCC1)N1Cc2nccn2CC(Cn2ncccc2=O)C1` (configuration not stated), with 113.1%; and `Cc1ccc(C(=O)N2CC(=O)N(Cc3ccco3)CC(O)C2)cc1` (configuration not stated), with 118.6%.
Consider `NC(=O)C1(Cc2ccc(-c3ccccc3)cc2)CCCNC1` (configuration not stated), for which the “Percent Effect” value was 155.7%.
Then `CC(NC(=O)Cn1cccn1)c1cccnc1` (configuration not stated), with -3.155%; and `Cn1cccc1C(CNC(=O)COc1ccc(Cl)cc1Cl)N1CCCC1` (configuration not stated), with -0.05475%.
Then `O=C(NCc1cc[nH]n1)NCC(O)c1ccc(F)cc1F` (configuration not stated), with 2.33%; and `COCC(=O)N[C@H](C)c1c(-c2ccc(OC)cc2)noc1C(=O)O`, with -10.1%.
With `O=C1NCCCc2[nH]c(Cc3cccc(F)c3)nc21` the figure was -0.783%; with `Cc1ncncc1C(=O)N1CCC(O)(CN(C)Cc2ccc(F)cc2)C1` (configuration not stated), 90.38%.
As to `CCOc1cccc(NC(=O)c2cc[nH]n2)n1`, the “Percent Effect” value came out at 87.66%.
With `CCC(=O)N1CCN(C(=O)Nc2cccc(N3CCOCC3)c2)CC1` the figure was -13.34%; with `CN1CCN(c2ncnc3c2CCN(Cc2nccn2C)CC3)CC1`, -1.995%; with `CC(C)CN1CCN(C)C2(CCN(c3nccs3)CC2)C1=O.O=C(O)C(F)(F)F`, -15.41%.
With `COc1cc(N2CCC3(CCN(C(=O)c4cccnc4)CC3)C2)ncn1.O=C(O)C(F)(F)F` the figure was -2.068%.
